The panel holds about 83,000 compounds, 20% with a hit somewhere; the sample as a whole holds those more often.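 Percent growth is the endpoint: 0 to 100 indicates growth inhibition (40 means 60% inhibition), 0 means no net growth, and negative values indicate cell death.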 Unmarked numbers belong to inactive results. The source made the active and inactive calls.

For this assay, the system named is HOP-92 NSCLC. The assay is described as follows: NCI-60 one-dose screen, 48 h (100 = growth as untreated, 0 = no growth, -100 = all killed). Particulars: 10 µM unless noted. How it is done:
Growth inhibition of the HOP-92 human Non-Small Cell Lung tumor cell line is measured as a screen for anti-cancer activity. Cells are grown in 96 well plates and exposed to the test compound for 48 hours. Compounds are tested at a single concentration, which is 10^-5 M for most compounds. The reported endpoint is percent growth (GI% or GIPRCNT), where numbers from 0 - 100% represent growth inhibition, and numbers from -100% - 0 represent cell death. For example, a value of 40 represents 60% growth inhibition. A value of 0 means no net growth occurred over the course of the experiment. A value of -40 indicates 40% of cells at the beginning of the experiment died by the end of the experiment. A value of -100 means all cells are dead at the end of the experiment.
NCI-60 Human Tumor Cell Lines Screen was performed using the standard one-dose NCI protocol, which is described in more detail at https://dtp.cancer.gov/discovery_development/nci-60/default.htm.
Compounds with GIPRCNT values below 10 were considered active. Activity score was based on GIPRCNT using the following formula: […]
Score is 0 for GIPRCNT values of 100 or above, 50 for GIPRCNT values of 0, and 100 for GIPRCNT values of -100.
Regarding `CCc1n(Cc2ccc3ccccc3n2)cc[n+]1Cc1ccc2ccccc2n1`, the growth was -11.9% (active).

`COc1cccc(-c2cc(-c3cccc(Cl)c3)c(C#N)c(=O)[nH]2)c1`: the growth was 51.7%.

Take `CN(Cc1cnc2nc(N)nc(N)c2n1)c1ccc(C(=O)NC(CCC(=O)O)C(=O)O)cc1Br` (stereo not given): the growth was 59.6%.

For `O=C(/C=C/c1ccccc1)c1ccc(Nc2nc(Nc3ccc(F)cc3)nc(Nc3ccc(Cl)cc3)n2)cc1`, the growth was 48.1%.

As to `N#C/C(=C\c1ccc(-c2cccc(C(F)(F)F)c2)o1)c1ccccc1`, the growth was 87.5%.

On to `Cc1ccc(CNc2c3ccccc3nc3ccccc23)cc1`, for which the growth is 3.24% (active).

As for `CN1CCN(Cc2ccc(NC(=O)c3cncc(C#Cc4cnc(N)c5ccc(F)cc45)c3)cc2C(F)(F)F)CC1`, the growth was -6.92% (active).

Regarding `COc1cc2nc3sc(C(=O)Nc4ccc(C(=O)OC(C)C)cc4)c(C(=O)Nc4ccc(Cl)cc4C)n3c(=O)c2cc1OC`, the growth was 32.5%.

For the compound `COc1ccc(N2CCN(C(=O)c3sc4nc(C)c(Br)c(C)c4c3N)CC2)cc1`, the growth was 88.9%.

Take `CCCCCCCCCCCCCOC(=O)c1c(C)[nH]c(/C=C2\N=C(c3ccc[nH]3)C=C2OC)c1C`: the growth is -6.46% (active).

With `FC(F)(F)Oc1cccc(-c2cnc3ccc(-c4ccncc4)nn23)c1`, the growth was 17.4%.

Regarding `CCN(CC)CCN1C(=O)c2c(c(C)c3c(oc4ccc(O)cc43)c2C)C1=O`, the growth was 91.7%.

As for `CCOC(=O)C(=Cc1ccc(-c2ccccc2)cc1)C(=O)OCC`, the growth was 63.2%.

Regarding `O=[N+]([O-])c1ccc(-c2cn3nc(-c4c[nH]c5ccccc45)sc3n2)cc1`, the growth was 102%.

Turning to `COC(=O)c1cc(Br)ccc1O`, the growth is 86.6%.

Take `Fc1cccc(-c2ccc3c(c2)C2(CCNCC2)CN3)c1`: the growth is 91.3%.

`C=C(CNCCc1ccc(O)cc1)[C@@H]1CC[C@]2(CO)CC[C@]3(C)[C@H](CC[C@@H]4[C@@]5(C)CCC(=O)C(C)(C)[C@@H]5CC[C@]43C)[C@@H]12`: the growth is 35.1%.

Take `COc1cc(/C=C/C(=O)c2ccc(-n3cc(CN4CCN(c5cc6c(cc5F)c(=O)c(C(=O)O)cn6C5CC5)CC4)nn3)cc2)ccc1O`: the growth was 79.3%.

Take `Cc1ncc(C(=O)Nc2ccc(CN3CCN(C)CC3)c(C(F)(F)F)c2)cc1C#Cc1cnc(N)c2ncccc12`: the growth was 14.7%.

Turning to `CNC1=C([N+](=O)[O-])C(c2ccc(OC)cc2)C(C#N)=C(c2cccs2)O1` (stereo not given), the growth is 125%.

On to `Cc1cc(Nc2ccc(C(=O)N3CCCC3)cc2)nc(NCCCNc2ccnc3cc(Cl)ccc23)n1`, for which the growth was 90.5%.

For the compound `Cc1ccc2c(-c3nnc(N)s3)cc(=O)oc2c1C`, the growth is 106%.

`CS(=O)(=O)Nc1cc(-c2ccc3ncc(C#N)c(Nc4ccc(F)c(Cl)c4)c3c2)cnc1Cl`: the growth is -1.46% (active).

As to `C=C1C(=O)O[C@H]2[C@H]1CC/C(COC(=O)c1ccc(C(=O)O)s1)=C\CC[C@@]1(C)O[C@@H]21`, the growth is 1.03% (active).

As for `CC[N+]1(CC)CC[N+]2(CCCC(C)CC2)CC1` (stereo not given), the growth was 96.4%.

As for `CS(=O)(=O)c1ccc(NC(=O)c2ccccc2)nc1`, the growth is 106%.

For `O=C(CCSc1nnc2n(Cc3ccccc3)c(=O)c3c4c(sc3n12)CCCC4)N1CCN(c2ccccc2)CC1`, the growth is 94%.

For `Cc1ccc2c(=O)cc(C(=O)Nc3sc4c(c3C(=O)NCc3cccnc3)CCCC4)oc2c1C`, the growth is 97.3%.

As to `COc1ccc(-c2nc3c(N)c(CO)cnc3s2)cc1`, the growth was 77%.

Take `COc1ccc(C(O)c2cc3c(N)c(C(=O)Nc4cccc(Cl)c4C)sc3nc2C)cc1` (stereo not given): the growth is 16.2%.

Consider `C=C1C(=O)O[C@H]2[C@H]1CC/C(CNC(=O)c1c[nH]c3ccc(F)cc13)=C\CC[C@@]1(C)O[C@@H]21`, for which the growth is -42.3% (active).

In the case of `Cc1cccc2c1C[C@@]1(C2=O)C(c2ccc(C(C)(C)C)cc2)=NOS1=O` (stereo not given in full), the growth was 74.3%.

In the case of `COc1cc(C2C(C(=O)OCc3ccccc3)=C(C)NC(C)=C2C(=O)OCc2ccccc2)cc(OC)c1OC`, the growth is -4.65% (active).

For `O=C(Nc1ncccc1OCc1ccccc1)NC1CCCCCC1`, the growth was 68.4%.

Turning to `Oc1c(CN2CCCC2)cc(CSCc2ccccc2)c2cccnc12`, the growth was 14.5%.

Take `C/C(=N\O)c1ccc(NC(=O)CSc2nnc(-c3cc(-c4ccc(S(N)(=O)=O)cc4)nc4ccccc34)n2-c2ccccc2)cc1`: the growth was 66%.

Turning to `CCOC(=O)c1nn(CC(O)c2ccccc2)c(NC(=O)Nc2cccc(F)c2)c1C` (stereo not given), the growth is 99.8%.

As to `CC(=O)Oc1ccc(OC(C)=O)c2ccccc12`, the growth was -88.6% (active).

With `COC(=O)C(Cc1ccccc1)NC(=O)c1ccc(NC(=O)c2[nH]c(C)c(Cl)c2Cl)c(OC(C)C)c1` (stereo not given), the growth is 101%.

`COc1ccc(C2CC(c3cc(OC)c(OC)c(OC)c3)=NO2)cc1OCCCCOc1cc2c(cc1OC)C(=O)N1CCC[C@H]1C=N2` (stereo not given in full): the growth is 20.3%.

The values above are taken from PubChem BioAssay (NCI).
